PubChem BioAssay AID485317 (Broad Institute, 2010)
Screen size: about 290,000 compounds; about 11,000 (3.8%) were called active. This is one part of a sample in which actives are shown more often than they occur. A number with no mark means an inactive call.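 Rule for the calls: active = mean replicate inhibition above about 79%, with every replicate also reaching it (limit read from the data); inconclusive = only one of the two criteria met; inactive = mean below limit and not every replicate reaching it.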

Molecular target: FAD-linked sulfhydryl oxidase ALR (Homo sapiens) (UniProt P55789)
Sequence (P55789 whole entry, looked up): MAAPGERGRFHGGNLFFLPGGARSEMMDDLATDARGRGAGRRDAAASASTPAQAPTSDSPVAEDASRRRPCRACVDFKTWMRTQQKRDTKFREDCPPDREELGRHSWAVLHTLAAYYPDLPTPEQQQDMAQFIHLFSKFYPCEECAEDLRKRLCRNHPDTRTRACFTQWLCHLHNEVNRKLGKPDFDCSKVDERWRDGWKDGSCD
Test: inhibitors of human ALR sulfhydryl oxidase, primary screen, biochemical, H2O2 detection, HRP-luminol luminescence, single point (AID 485317)
Settings: purified ALR, DTT oxidation, active compounds read high, concentration not given here

For COc1ccc(-n2c(-c3ccc(OC)c(OC)c3)n[nH]c2=S)cc1, the inhibition was 94% (active).
For Cn1sc(NC(=O)c2ccccc2)nc1=O, the inhibition was 88.6% (active).
With Cc1ccc(SC(=O)COc2ccc(C)c(C)c2)cc1 the inhibition was 98.5% (active).
CCCCSc1[nH]c(=O)c(C(=O)OCC)cc1C#N was tested, and the inhibition was 90% (active).
For CC(C)c1nc(SCC(=O)Nc2cccc(C(=O)O)c2)c2c3c(sc2n1)CCCC3, the inhibition was 98.2% (active).
For CCN(CC)c1ccc(NC(=O)C2CCC(CNc3c(N4CCCC4)c(=O)c3=O)CC2)c(C)c1 (centres undefined), the inhibition was 99.4% (active).
For CCCCOC(=O)CNc1nnc(SCC(=O)OCC)[nH]c1=O, the inhibition was 100% (active).
In the case of CCN(CC)c1ccc2oc(=O)c(C)nc2c1, the inhibition is reported as 96.5% (active).
COc1cc(C(=O)NCc2nnc(SCC(=O)Nc3nc4ccc(C)cc4s3)o2)cc(OC)c1OC was tested, and the inhibition was 96.6% (active).
With CC(=O)c1ccc(-c2nnc(CCC(=O)N(C)Cc3cnc4ccccn34)o2)s1 the inhibition was 96.1% (active).

Going from Cc1ccc(-n2c(-c3ccc(Cl)cc3)n[nH]c2=S)cc1 to Cc1ccc(OCc2n[nH]c(=S)n2-c2ccc(C)cc2)cc1, the inhibition rises from -1.26% to 47.3%.

Going from COc1ccc(CNC(=O)COC(=O)CCS(=O)(=O)c2ccc(C)cc2)cc1OC to COc1ccc(Cl)cc1NC(=O)CN(C)C(=O)c1cc2ccccc2cc1OC, the inhibition falls from 2.97% to -4.22%.

Going from CCCCN1C(=O)C(=O)N(CC(=O)Nc2cccc(C(C)=O)c2)C1=O to Cc1ccc(C)c2c1cc(C)c1nnc(SCC(=O)Nc3cccc(C(=O)O)c3)n12, the inhibition rises from 1.6% to 3.23%.

Compared with C=CCC[C@@H](Cc1ccc(F)cc1)C(=O)OC[C@@H](C)NC(=O)[C@H](CC=C)CC(=O)N(CCO)Cc1ccccc1, C=CC[C@H](CC(=O)NCCO)C(=O)N[C@@H](COC(=O)[C@@H](CC=C)Cc1ccc(F)cc1)Cc1c[nH]c2ccccc12 is higher in inhibition: -10.3% for the first, 6.65% for the second.

First: O=C(NC(=O)c1ccccc1)NC(=O)c1ccccc1
Second: Cc1nc2ccccc2c(=O)n1NC(=O)c1ccccc1
The inhibition of the first is higher: 0.464% for the first, -10.2% for the second.

Compared with Cc1ccc(C(=O)NC2CCCC(C)C2C)cc1S(=O)(=O)N1CCCCC1 (centres undefined), COc1ccc(NC(=O)C2CCC(CNc3c(N4CCCCC4)c(=O)c3=O)CC2)c(OC)c1 (centres undefined) is lower in inhibition: -6.06% for the first, -10.1% for the second.

First: CC(OC(=O)c1ccc(S(=O)(=O)N2CCOCC2)cc1)c1ccccc1 (centres undefined)
Second: C[C@H](NS(=O)(=O)c1ccc(Cl)cc1)C(=O)OCC(=O)N1CCOCC1
The inhibition of the first is lower: -21.1% for the first, -3.05% for the second.

Compared with Cc1ccc(OCC(=O)NC(C)c2ccccc2)cc1C (centres undefined), COCCNC(=O)COc1ccc(C)c(C)c1 is higher in inhibition: -10.2% for the first, 11.4% for the second.

First: CCn1nc(C(=O)NNS(=O)(=O)c2cc(/C=C/C(=O)O)cc(OC)c2OC)c2ccccc2c1=O
Second: COc1cc(C(=O)NCc2nnc(SCC(=O)c3ccc(Cl)cc3)o2)cc(OC)c1OC
The inhibition of the first is higher: 4% for the first, -31.3% for the second.

Going from O=C(COC(=O)c1ccc([N+](=O)[O-])o1)NC12CC3CC(CC(C3)C1)C2 to COc1ccc(C(=O)OCC(=O)c2cc(C)n(CC3CCCO3)c2C)cc1[N+](=O)[O-] (centres undefined), the inhibition rises from -29.8% to -3.78%.

First: CCOC(=O)c1cc(C#N)c(N2CCCCC2)nc1-c1ccccc1
Second: CCOC(=O)c1cc(C)nc(S(C)(=O)=O)c1C#N
The inhibition of the first is lower: 6.36% for the first, 15.5% for the second.

First: CCOc1cc(C(=O)Nc2ccc(S(=O)(=O)Nc3cnc4ccccc4n3)cc2)cc(OCC)c1OCC
Second: COc1ccc(C(=O)NCc2nnc(SCC(=O)Nc3cccc(OC)c3)o2)cc1
The inhibition of the first is higher: 27.5% for the first, -14.1% for the second.

Compared with Cc1cc(NC(=O)CSc2nc(C(C)C)nc3sc4c(c23)CCC(C)C4)no1 (centres undefined), CC(C)CN(C(=O)CSc1ncnc2sccc12)C1CCS(=O)(=O)C1 (centres undefined) is higher in inhibition: -10.2% for the first, 5.3% for the second.

Compared with CCOc1ccccc1NC(=O)C1CCC(CNc2c(N3CCOCC3)c(=O)c2=O)CC1 (centres undefined), COc1cc(OC)c(N2CC(C(=O)Nc3cc(Cl)ccc3N3CCOCC3)CC2=O)cc1Cl (centres undefined) is higher in inhibition: -8.1% for the first, -7.16% for the second.

First: CCCCn1c(-c2cccc(C)c2)nc2cc3[nH]c(=O)c(C(C)C)nc3cc21
Second: CCOC(=O)CSc1nc(C)c(Oc2ccc(Cl)cc2Cl)c(=O)[nH]1
The inhibition of the first is lower: -32.5% for the first, -20.9% for the second.

Going from CC1CN(C(=O)COC(=O)c2cccc(NS(=O)(=O)c3ccccc3)c2)CC(C)O1 (centres undefined) to C[C@H]1CN([C@@H](C)CO)C(=O)Cc2cc(NC(=O)Cc3ccccc3)ccc2O[C@H]1CN(C)S(=O)(=O)c1cccs1, the inhibition rises from 2.21% to 2.5%.

Going from CCOc1ccc(C(=O)NCC(=O)N2CCCCCCC2)cc1OCC to O=C(COc1ccc(Br)cc1F)NCC1(N2CCCCC2)CCCCC1, the inhibition rises from -5.97% to 2.53%.

Compared with Cc1nnc(SCC(=O)N2CCOCC2)[nH]c1=O, COc1ccc(-c2cnc(SCCNC(=O)c3ccc4c(c3)OCO4)[nH]2)cc1 is higher in inhibition: 3.8% for the first, 14.2% for the second.

Going from Cc1c(C(=O)Nc2ccccn2)oc2ccc(Br)cc12 to CCN(CC)c1ccc2c(Nc3ccccc3)c(C=O)c(=O)oc2c1, the inhibition falls from 1.89% to 1.6%.

Compared with CCN(CC)c1ccc2cc(C(N)=O)/c(=N\NC(=O)c3ccncc3)oc2c1, O=C(CCNC(=O)c1ccc(Br)cc1)NCC(c1ccco1)N1CCCCC1 (centres undefined) is lower in inhibition: 8.16% for the first, 1.52% for the second.

Compared with O=C(NC1CCCCCC1)C1CCN(C(=O)c2ccc(Cl)cc2)CC1, COc1ccc(CN2CCN(C(=O)c3cc(C4CC4)nn3-c3ccccc3)CC2)cc1F is lower in inhibition: 0.152% for the first, -3.02% for the second.

Compared with CN(Cc1ccccc1)C(=O)CCc1ccccc1, CCc1ccc(CN(C)C(=O)CCc2nnc(-c3ccc(-c4ccccc4)cc3)o2)nc1 is lower in inhibition: 26.4% for the first, -6.23% for the second.
